# GCN5L2 inh = qHTS Assay for Inhibitors of GCN5L2 | Histone acetyltransferase KAT2A (Homo sapiens), Q92830 | GCN5L2 HAT assay, ThioGlo1 CoA-SH fluorescence | Potency, µM (titrated, usually from 58.9 µM), without a hit: at the highest dose activity change, negative = inhibition, usual class: inhibitors | 0.21% of 390,000 active | AID 504327, 2011
# Target sequence (Q92830 whole entry, looked up): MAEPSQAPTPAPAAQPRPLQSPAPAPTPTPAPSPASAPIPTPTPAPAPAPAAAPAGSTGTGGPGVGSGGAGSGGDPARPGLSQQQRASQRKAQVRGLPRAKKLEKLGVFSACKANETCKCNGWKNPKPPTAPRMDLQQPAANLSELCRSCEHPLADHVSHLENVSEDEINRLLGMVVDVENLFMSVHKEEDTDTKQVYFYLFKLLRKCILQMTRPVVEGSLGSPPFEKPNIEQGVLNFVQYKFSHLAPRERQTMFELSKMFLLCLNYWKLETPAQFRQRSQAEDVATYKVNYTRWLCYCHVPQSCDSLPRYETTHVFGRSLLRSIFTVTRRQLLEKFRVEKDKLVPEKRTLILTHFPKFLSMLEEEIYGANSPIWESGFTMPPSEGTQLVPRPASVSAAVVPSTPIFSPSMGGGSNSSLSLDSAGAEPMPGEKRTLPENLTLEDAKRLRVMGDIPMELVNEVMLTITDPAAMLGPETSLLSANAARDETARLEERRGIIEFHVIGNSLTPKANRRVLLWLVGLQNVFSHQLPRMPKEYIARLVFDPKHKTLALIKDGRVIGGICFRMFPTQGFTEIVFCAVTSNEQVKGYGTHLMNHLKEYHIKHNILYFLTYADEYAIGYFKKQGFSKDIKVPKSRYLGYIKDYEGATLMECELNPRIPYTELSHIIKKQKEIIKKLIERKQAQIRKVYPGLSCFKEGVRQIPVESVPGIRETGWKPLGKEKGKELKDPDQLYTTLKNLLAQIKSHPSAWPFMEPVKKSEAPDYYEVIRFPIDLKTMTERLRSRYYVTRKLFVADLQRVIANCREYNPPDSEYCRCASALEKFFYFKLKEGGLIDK
#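 Titration-based screen in which CoA formation is detected via maleimide probe ThioGlo1 (50uM) turning fluorescent on thiol reaction; substrates H3(1-25) 75uM and acetyl-CoA 70uM, GCN5L2 20nM, 20 min incubation at room temperature.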
# TrxR1 substrate = qHTS Assay for Substrates of Mammalian Selenoprotein Thioredoxin Reductase 1 (TrxR1): qHTS; purified TrxR1 substrate turnover, NADPH consumption readout; 0.01% of 390,000 active; Potency, µM (highest dose often 114 µM), without a hit: at the highest dose activity change, negative = substrate turnover; Thioredoxin reductase 1, cytoplasmic (Rattus norvegicus), O89049; AID 588456, 2011; note: nearly all actives have a fitted effect of over 50% in size
#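 Rat TrxR1, dispensed at 90 nM, was prereduced with 400 uM NADPH (final) for 5 min at ~22 deg C, then incubated with compound 15 min before 400 uM selenite. A first-read NADPH fluorescence drop versus no-compound background flagged substrates.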
# VDR inh = Inhibitors of the vitamin D receptor (VDR): qHTS. Vitamin D3 receptor (Homo sapiens), P11473. VDR-SRC2-3 peptide fluorescence polarization, 2 h. Potency, µM, for the others: max response, negative = inhibition, usual class: inhibitors. 0.93% of 400,000 active. AID 504847, 2011
#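 Fluorescence polarization assay measuring small-molecule disruption of VDR binding to the coregulator peptide SRC2-3. Compounds were pin-transferred (23 nl) into the reagent mix and incubated 2 h at room temperature before reading.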
# rTrxR1 inhibitor = qHTS Assay for Inhibitors of Mammalian Selenoprotein Thioredoxin Reductase 1 (TrxR1): qHTS | Thioredoxin reductase 1, cytoplasmic (Rattus norvegicus), O89049 | recombinant rTrxR1, NADPH fluorescence consumption, selenite substrate | Potency, µM (titrated, usually from 114 µM), for the others: at the top dose activity change, negative = inhibition, usual class: inhibitors | 1% of 390,000 active | AID 588453, 2011; note: nearly all actives have a fitted effect of over 65% in size
#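 Rat TrxR1 (90 nM in the dispensed reagent) was pre-reduced with 400 uM NADPH for 5 min at room temperature, then incubated with compound for 15 min. After 400 uM selenite was added, NADPH fluorescence (Ex 340/Em 450 nm) was followed for 8 min.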
# * = called active by the depositor; i = inactive; ? = inconclusive; nt = no result given; ! = a repeat was not active; [ ] = remark or other dose. An excerpt weighted towards active compounds, which were near 1.8% of everything screened. Calls come from the whole dose curve; as a rule, active = well fitted curve in the direction sought with a large enough effect; inconclusive = small, poorly fitted or top-dose-only effect, or another doubt; inactive = no such curve, though single readings can be large; an effect the other way counts as inactive or inconclusive. % is set by controls: 0 for no effect and ±100 for the full control effect; potency is the fitted concentration of half-maximal effect.
SMILES,GCN5L2 inh,TrxR1 substrate,VDR inh,rTrxR1 inhibitor
COc1cc(OC)c(NC(=O)CSCc2nc(-c3ccc(OC)c(OC)c3)no2)cc1Cl,-6.3%,-7.9%,15.6%,9.2%
COc1ccccc1NC(=O)CSc1nnc(CCC(=O)Nc2ccccc2F)n1C,35.5µM*,-1.9%,-12.1%,5.4%
Cc1cnc2ccccc2c1/C=C/c1ccc(N)cc1,nt,-6.9%,nt,?
Cc1cc(NC(=O)/C=C/c2ccco2)ccc1NC(=O)c1ccccc1,3.16µM*,-1.9%[57.1 µM],13.9%,-3.1%[57.1 µM]
Cc1ccc2occ(/C=N/NC(=O)[C@@H](N)Cc3ccccc3)c(=O)c2c1,-6.4%,0.7%[57.1 µM],-14.2%,14.6%[57.1 µM]
CSc1nc(Nc2ccc(Cl)cc2)c(C#N)c(=O)[nH]1,-9.3%,6.7%[57.1 µM],-1.9%,3.3%[57.1 µM]
CCCSc1nnc2n(-c3ccc(OC)cc3)c(=O)c3c4c(sc3n12)COC(C(C)C)C4 (configuration not stated),4.0%,-0.2%,0.7%,10.2%
Cc1ccc(/C=C2\C(=O)NC(=O)N2C)o1,-0.3%,-4.0%,?,50.1µM*
Cc1oc(-c2cccc(Br)c2)nc1CSc1nc2ncccc2[nH]1,-0.8%,-1.1%,1.5%,12.8%
Cc1ccc2c(c1)[nH]c1c(=O)n(CCC3=CCCCC3)cnc12,2.51µM*,nt,nt,nt
COc1cc(/C=C(\C#N)C(=O)Nc2cccc(C(=O)O)c2)ccc1OCc1ccc(Cl)cc1,-25.9%,-5.9%,-13.5%,2.7%
O=C(O)c1cccc(-n2cccc2/C=C/[N+](=O)[O-])c1,-25.6%,5.6%,?,10µM*
O=C(CCCC(=O)N1CCN(c2ccc([N+](=O)[O-])cc2)CC1)c1ccccc1,-1.9%,-10.3%,-1.1%,-12.0%
O=C(O)c1cccc(Cn2c(Cl)c(/C=N/NC(=O)c3ccccc3)sc2=O)c1,-17.0%,-12.9%,-6.9%,-39.7%
S=P(N1CC1)(N1CC1)N1CC1,-25.7%,24.5%,89.1µM*!,38.7%
COc1ccccc1NC(=O)CSc1ccc(-c2ccco2)nn1,?,-6.7%,-13.5%,50.1µM*
COc1cc(/C=C(/C#N)C(=O)Nc2ccccc2)c(Br)cc1OCc1ccc(C(=O)O)cc1,?,-7.9%,50.1µM*,?
Clc1nssc1=Nc1nncs1,2.24µM*,-16.6%,5.62µM*,-15.7%
O=C(CCN1CCCCCC1)c1ccccc1,0.7%,10.4%[11.4 µM],-6.8%,0.891µM*
Cc1nn(-c2ccc(Cl)cc2)c(=O)c2ccccc12,-17.7%,-3.4%,3.7%,20.5%
COc1ccc2c(c1OC)C(=O)N1c3ccccc3N=C(c3ccc([N+](=O)[O-])cc3)CC21 (configuration not stated),2.2%,-8.9%,89.1µM*,?
O=c1c(Cl)c(Cl)cnn1Cc1ccccc1Cl,-15.7%,4.6%,?,20µM*
N#C/C(=C\c1ccc(N2CCOCC2)o1)C(=O)NCC1CCCO1 (configuration not stated),-8.5%,-30.3%,-0.4%,?
CC1=CC(=O)c2ccccc2C1=O,3.2%,-1.2%,3.55µM*!,-3.4%
CCOc1ccc(CNC(=O)c2ccc3c(c2)c(C)c(C)n3Cc2ccccc2)cc1OC,-5.8%,4.4%[57.1 µM],7.9%,26.2%[57.1 µM]
SMILES,GCN5L2 inh,TrxR1 substrate,VDR inh,rTrxR1 inhibitor
CC[C@]1(c2ccccc2)NC(=O)NC1=O,0.6%,nt,-2.9%,nt
Cc1cc(C)c2c(c1)C1C=CCC1C(C(=O)O)N2 (configuration not stated),nt,0.7%,?,1.41µM*
Cc1cc(C)nc(NN2C(=O)C=CC2=O)n1,1.7%,11.6%,?,7.94µM*
COc1cc(/C=C2/C(=O)NN(c3ccc(Cl)cc3)C2=O)ccc1OC(=O)c1ccco1,?,-3.7%,?,?
Nc1c(N(CCO)C(=O)/C=C/c2ccco2)c(=O)[nH]c(=O)n1Cc1ccccc1,0.6%,-5.6%,3.4%,20µM*
Cc1c(-c2ccccc2)c(=O)oc2c(CN3CCCC3)c(O)ccc12,35.5µM*,489.7%[57.1 µM],-10.6%,12.0%[57.1 µM]
COC(=O)c1cc2c(s1)c1cnn(Cc3ccccc3F)c(=O)c1n2C,0.3%,nt,nt,nt
O=C(c1cccc(F)c1)N1CCC[C@@]2(CCN(C(c3ccccc3)c3ccccc3)C2)C1,-7.6%,nt,?,nt
Cc1[nH]c2ccccc2c1C(c1c[nH]c2ccccc12)c1c(C)[nH]c2ccccc12,nt,-6.6%[0.0914 µM],nt,?
O=C1/C(=C/c2ccncc2)SC(=S)N1Nc1ccccc1,-15.8%,-7.1%[57.1 µM],50.1µM*,4.47µM*
COC(=O)c1cscc1S(=O)(=O)Cc1ccccc1,-2.6%,0.5%,-17.3%,20µM*
O=C1[C@H](Cc2ccccc2)NC/C=C\C[C@H](c2ccco2)N1Cc1ccccc1,nt,-3.5%,nt,-30.3%
CC(=O)Nc1ccc(C(=O)CSc2nc3ccccc3n2CC(=O)N2CCCC2)cc1,0.8%,1.8%,79.4µM*,4.1%
Cc1nc([N+](=O)[O-])cn1CC(=O)c1ccc2c(c1)OCCO2,nt,?,nt,-3.3%
CCCC(NC(=O)COc1cc2c(c3oc(=O)cc(C)c13)CCC(C)(C)O2)C(=O)O (configuration not stated),?,627.5%,-6.7%,103.6%
O=C(O)COc1ccc(/C=C/c2nc3ccc([N+](=O)[O-])cc3s2)cc1,1.6%,?,31.6µM*,?
CCCCN1CC(c2nc3ccccc3n2CCCCOc2ccccc2C)CC1=O (configuration not stated),-1.2%,-3.6%,13.3%,9.2%
C=C1C=C(C)n2ncc(C(=O)Nc3ccccc3C(=O)OC)c2N1,nt,-0.2%,nt,0.5%
O=C(NC1CCCc2ccccc21)c1cnn2c1NC(=C1CC1)C=C2C(F)F (configuration not stated),nt,0.8%,nt,26.1%
CCCCCc1c2c(cc(O)c1C(=O)O)OC(=O)c1cc(C(=O)CCCC)c(OC)cc1O2,?,-12.5%,79.4µM*,-21.6%
CC[C@H](C)[C@H](N)C1=N[C@H](C(=O)N[C@@H](CC(C)C)C(=O)N[C@@H](CCC(=O)O)C(=O)N[C@@H](C(=O)N[C@H]2CCCCNC(=O)[C@@H](CC(N)=O)NC(=O)[C@@H](CC(=O)O)NC(=O)[C@@H](Cc3cnc[nH]3)NC(=O)[C@@H](Cc3ccccc3)NC(=O)[C@@H]([C@@H](C)CC)NC(=O)[C@@H](CCCN)NC2=O)[C@@H](C)CC)CS1,-3.1%[21.4 µM],nt,-13.1%,nt
CCc1ncnc2cc(OC)c(OC)cc12,-16.4%,nt,-1.7%,nt
Cc1ccc(N2C(=O)CSC23C(=O)N(CC(=O)NCCc2ccccc2)c2ccccc23)cc1C (configuration not stated),-1.9%,4.0%,10.3%,9.1%
CN1CCc2c(sc3c2C(=O)NC(c2ccccn2)N3)C1 (configuration not stated),-7.6%,81.9%,25.1µM*,?
COc1ccc(/C=C/C(=O)c2ccc(C(=O)/C=C/c3ccc(OC)c(OC)c3)cc2)cc1OC,-7.6%,-14.4%,-17.5%,?

# High-throughput results as filed in PubChem.
